# From publication PMC7862700, “An all-to-all approach to the identification of sequence-specific readers for epigenetic DNA modifications on cytosine”
# Tests used:
# Assay in all cases: DAPPL (digital affinity profiling via proximity ligation, sequencing); 10 mM Tris-HCl pH 7.5, 50 mM NaCl, 1 mM DTT, 4% glycerol, room temperature, 30 min; GST-TFs on glutathione beads, 16-mer random dsDNA library, 0.1% formaldehyde crosslink after washing; high values mean tight binding
# Details in all cases: protein: recombinant; tags: N-terminal GST; dsDNA, one strand shown
# FLI1 = target: T1, FLI1 (Homo sapiens, UniProt Q01543 1-452)
# T1 sequence: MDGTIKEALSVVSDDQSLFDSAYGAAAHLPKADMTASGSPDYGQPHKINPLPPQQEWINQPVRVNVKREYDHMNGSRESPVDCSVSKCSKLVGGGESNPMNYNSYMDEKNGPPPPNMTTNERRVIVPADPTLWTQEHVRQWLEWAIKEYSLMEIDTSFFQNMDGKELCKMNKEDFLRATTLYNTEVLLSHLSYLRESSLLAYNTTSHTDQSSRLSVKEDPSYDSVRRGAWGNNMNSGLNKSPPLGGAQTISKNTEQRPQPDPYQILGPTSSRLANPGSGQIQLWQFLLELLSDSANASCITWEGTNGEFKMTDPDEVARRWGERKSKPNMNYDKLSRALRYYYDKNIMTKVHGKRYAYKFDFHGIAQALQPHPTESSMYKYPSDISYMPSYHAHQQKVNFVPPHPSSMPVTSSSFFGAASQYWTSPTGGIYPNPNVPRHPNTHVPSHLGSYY
# Outline: (§1)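 Pools were built from human transcription factors expressed in yeast as GST fusions, captured on glutathione beads and DNA-barcoded, along with a tag-only sample. Incubation with 200 nmole of a 16-mer random double-stranded DNA library lasted 30 min at room temperature in Tris/NaCl/DTT/glycerol buffer, and was followed by washing, 0.1% formaldehyde crosslinking, proximity ligation, PCR amplification and Illumina NextSeq500 sequencing. Binding signal is the quotient of each hexamer's read frequency for a factor and its frequency for the tag-only sample.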
# ELK1 = target: T2, ELK1 (Homo sapiens, UniProt P19419 1-428)
# T2 sequence: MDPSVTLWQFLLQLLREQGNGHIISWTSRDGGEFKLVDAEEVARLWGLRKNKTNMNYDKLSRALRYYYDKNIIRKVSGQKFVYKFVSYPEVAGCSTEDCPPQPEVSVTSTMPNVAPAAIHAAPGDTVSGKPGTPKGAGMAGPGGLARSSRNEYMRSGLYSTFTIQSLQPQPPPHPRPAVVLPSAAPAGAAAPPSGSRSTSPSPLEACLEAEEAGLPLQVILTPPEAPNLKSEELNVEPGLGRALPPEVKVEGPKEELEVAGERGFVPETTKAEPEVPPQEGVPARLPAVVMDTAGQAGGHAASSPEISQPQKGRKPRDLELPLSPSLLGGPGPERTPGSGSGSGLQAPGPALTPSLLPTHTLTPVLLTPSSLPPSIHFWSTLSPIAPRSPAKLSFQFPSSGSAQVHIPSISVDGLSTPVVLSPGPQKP
# Outline: as §1
# GABPA = target: T3, GABPA (Homo sapiens, UniProt Q06546 1-454)
# T3 sequence: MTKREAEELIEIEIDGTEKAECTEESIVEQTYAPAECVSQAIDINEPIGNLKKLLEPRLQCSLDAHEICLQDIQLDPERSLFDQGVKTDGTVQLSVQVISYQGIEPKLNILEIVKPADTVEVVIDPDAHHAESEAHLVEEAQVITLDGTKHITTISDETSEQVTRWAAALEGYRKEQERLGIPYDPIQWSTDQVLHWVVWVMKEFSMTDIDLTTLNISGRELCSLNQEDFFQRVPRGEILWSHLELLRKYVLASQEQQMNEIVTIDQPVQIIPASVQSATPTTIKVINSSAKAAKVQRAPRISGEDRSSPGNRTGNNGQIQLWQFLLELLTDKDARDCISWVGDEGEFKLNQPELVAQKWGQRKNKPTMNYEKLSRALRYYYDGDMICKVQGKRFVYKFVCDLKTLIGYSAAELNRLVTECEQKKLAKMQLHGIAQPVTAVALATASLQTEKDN
# Outline: as §1
# ERG = target: T4, ERG (Homo sapiens, UniProt P11308 1-479)
# T4 sequence: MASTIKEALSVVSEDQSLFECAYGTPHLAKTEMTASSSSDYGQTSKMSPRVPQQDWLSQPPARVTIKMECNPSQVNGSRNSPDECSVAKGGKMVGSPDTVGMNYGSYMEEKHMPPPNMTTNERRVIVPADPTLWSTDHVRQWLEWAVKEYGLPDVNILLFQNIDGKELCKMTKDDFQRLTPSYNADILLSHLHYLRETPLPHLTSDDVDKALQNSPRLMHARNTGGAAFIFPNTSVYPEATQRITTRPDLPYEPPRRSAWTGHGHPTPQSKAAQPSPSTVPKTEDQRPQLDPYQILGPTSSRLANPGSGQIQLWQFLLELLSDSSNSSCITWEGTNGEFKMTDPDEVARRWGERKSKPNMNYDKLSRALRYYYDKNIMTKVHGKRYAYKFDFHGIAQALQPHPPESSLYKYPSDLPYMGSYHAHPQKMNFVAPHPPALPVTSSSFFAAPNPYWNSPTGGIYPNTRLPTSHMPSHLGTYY
# Outline: as §1
# ELF1 = ELF1 (Homo sapiens, UniProt P32519 1-619)
# Outline: as §1
# EHF = target: T5, EHF (Homo sapiens, UniProt Q9NZC4 1-300)
# T5 sequence: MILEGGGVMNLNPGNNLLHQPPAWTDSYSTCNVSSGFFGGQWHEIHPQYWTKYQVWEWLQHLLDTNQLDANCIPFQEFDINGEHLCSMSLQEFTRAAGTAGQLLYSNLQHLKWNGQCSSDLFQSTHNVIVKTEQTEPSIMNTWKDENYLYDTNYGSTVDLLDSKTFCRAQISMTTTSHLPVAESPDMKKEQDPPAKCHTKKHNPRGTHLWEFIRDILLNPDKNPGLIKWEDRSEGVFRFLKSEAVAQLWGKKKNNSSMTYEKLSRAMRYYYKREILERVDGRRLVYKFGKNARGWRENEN
# Outline: as §1
# SPI1 = SPI1 (Homo sapiens, UniProt P17947 1-270)
# Outline: as §1
# SPIB = SPIB (Homo sapiens, UniProt Q01892 1-262)
# Outline: as §1
# ELK3 = target: T6, ELK3 (Homo sapiens, UniProt P41970 1-407)
# T6 sequence: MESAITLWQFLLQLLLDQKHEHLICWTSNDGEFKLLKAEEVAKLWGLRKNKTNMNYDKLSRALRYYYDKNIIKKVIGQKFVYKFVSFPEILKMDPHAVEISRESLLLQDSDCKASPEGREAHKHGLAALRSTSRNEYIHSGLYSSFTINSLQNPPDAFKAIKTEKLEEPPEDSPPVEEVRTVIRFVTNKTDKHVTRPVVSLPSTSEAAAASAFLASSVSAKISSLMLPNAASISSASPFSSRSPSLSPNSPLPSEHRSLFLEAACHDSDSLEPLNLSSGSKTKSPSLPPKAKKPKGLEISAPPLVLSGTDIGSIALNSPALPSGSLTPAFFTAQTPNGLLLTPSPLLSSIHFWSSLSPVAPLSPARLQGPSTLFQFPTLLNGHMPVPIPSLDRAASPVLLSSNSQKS
# Outline: as §1
# Chain of ELF1 (P32519 whole entry): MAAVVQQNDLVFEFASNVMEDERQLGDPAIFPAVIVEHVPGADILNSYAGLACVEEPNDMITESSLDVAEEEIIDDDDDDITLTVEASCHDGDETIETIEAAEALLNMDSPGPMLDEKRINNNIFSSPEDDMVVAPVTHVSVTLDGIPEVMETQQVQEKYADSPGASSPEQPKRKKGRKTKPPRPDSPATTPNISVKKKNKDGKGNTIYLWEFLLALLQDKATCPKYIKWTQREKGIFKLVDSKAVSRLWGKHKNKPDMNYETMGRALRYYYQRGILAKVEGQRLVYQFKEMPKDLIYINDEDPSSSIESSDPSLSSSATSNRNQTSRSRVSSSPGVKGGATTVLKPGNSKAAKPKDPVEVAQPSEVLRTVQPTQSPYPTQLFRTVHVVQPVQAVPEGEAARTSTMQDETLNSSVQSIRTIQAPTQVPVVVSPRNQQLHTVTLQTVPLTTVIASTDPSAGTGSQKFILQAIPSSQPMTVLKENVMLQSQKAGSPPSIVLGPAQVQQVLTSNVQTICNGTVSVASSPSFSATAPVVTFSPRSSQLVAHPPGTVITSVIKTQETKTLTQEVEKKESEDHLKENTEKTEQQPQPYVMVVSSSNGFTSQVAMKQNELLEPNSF
# Chain of SPIB (Q01892 whole entry): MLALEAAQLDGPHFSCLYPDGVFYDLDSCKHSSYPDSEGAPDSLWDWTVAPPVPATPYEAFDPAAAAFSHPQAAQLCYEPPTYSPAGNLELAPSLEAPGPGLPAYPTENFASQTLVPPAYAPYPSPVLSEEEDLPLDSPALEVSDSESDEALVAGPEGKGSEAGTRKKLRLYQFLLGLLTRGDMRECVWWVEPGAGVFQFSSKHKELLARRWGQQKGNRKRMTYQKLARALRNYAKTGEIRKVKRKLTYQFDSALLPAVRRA
Sequence,binding signal (FLI1),binding signal (ELK1),binding signal (GABPA),binding signal (ERG),binding signal (ELF1),binding signal (EHF),binding signal (SPI1),binding signal (SPIB),binding signal (ELK3)
CTCGAT,"1.48 fold enrichment (6-mer frequency, TF over GST control)","1.38 fold enrichment (6-mer frequency, TF over GST control)","1.32 fold enrichment (6-mer frequency, TF over GST control)","1.26 fold enrichment (6-mer frequency, TF over GST control)","1.49 fold enrichment (6-mer frequency, TF over GST control)","1.27 fold enrichment (6-mer frequency, TF over GST control)","1.36 fold enrichment (6-mer frequency, TF over GST control)","1.49 fold enrichment (6-mer frequency, TF over GST control)","1.18 fold enrichment (6-mer frequency, TF over GST control)"
CACGTT,"1.28 fold enrichment (6-mer frequency, TF over GST control)","1.35 fold enrichment (6-mer frequency, TF over GST control)","1.3 fold enrichment (6-mer frequency, TF over GST control)","1.28 fold enrichment (6-mer frequency, TF over GST control)","1.29 fold enrichment (6-mer frequency, TF over GST control)","1.24 fold enrichment (6-mer frequency, TF over GST control)","1.3 fold enrichment (6-mer frequency, TF over GST control)","1.21 fold enrichment (6-mer frequency, TF over GST control)","1.25 fold enrichment (6-mer frequency, TF over GST control)"
TGCGCT,"1.27 fold enrichment (6-mer frequency, TF over GST control)","1.3 fold enrichment (6-mer frequency, TF over GST control)","1.13 fold enrichment (6-mer frequency, TF over GST control)","1.25 fold enrichment (6-mer frequency, TF over GST control)","1.19 fold enrichment (6-mer frequency, TF over GST control)","1.25 fold enrichment (6-mer frequency, TF over GST control)","1.11 fold enrichment (6-mer frequency, TF over GST control)","1.31 fold enrichment (6-mer frequency, TF over GST control)","1.25 fold enrichment (6-mer frequency, TF over GST control)"
TCTCTG,"1.67 fold enrichment (6-mer frequency, TF over GST control)","1.67 fold enrichment (6-mer frequency, TF over GST control)","1.47 fold enrichment (6-mer frequency, TF over GST control)","1.56 fold enrichment (6-mer frequency, TF over GST control)","1.66 fold enrichment (6-mer frequency, TF over GST control)","1.62 fold enrichment (6-mer frequency, TF over GST control)","1.52 fold enrichment (6-mer frequency, TF over GST control)","1.5 fold enrichment (6-mer frequency, TF over GST control)","1.52 fold enrichment (6-mer frequency, TF over GST control)"
